Calls of active or inactive are those of the source. The call rests on the fitted dose curve; in most records, active means well fitted activation curve with a large enough effect; inconclusive means small, poorly fitted or top-dose-only effect; inactive means flat fitted curve, though single readings scatter.

The nature of this assay: Cellular Toxicity (caspase-3) SK-N-SH (AID 661).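 Further: 0% = DMSO basal and 100% = 10 µM staurosporine.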 Particulars: SK-N-SH caspase-3 activation, qHTS; series mostly up to 91.7 µM; caspase-3 activation: at the top concentration. The source says:
NIH Chemical Genomics Center [NCGC]
NIH Molecular Libraries Screening Centers Network [MLSCN]
National Institutes of Environmental Health Sciences [NIEHS]
National Toxicology Program [NTP]
We have developed a 1536-well cell-based assay for quantitative high throughput screening (qHTS) against a number of cell lines to determine in vitro caspase 3/7 activity of small molecules. This particular assay uses the SK-N-SH cell line which is derived from human neuroblastoma.
NCGC Assay Protocol Summary:
The Caspase-Glo 3/7 assay (Promega) is a homogeneous method to measure caspase-3 and caspase-7 activities in cultured cells. The quantitation of caspase 3/7 activity is based on the cleavage of a peptide-aminoluciferin substrate. After caspase cleaves the substrate the free aminoluciferin is liberated and serves as the substrate of luciferase, which generates the light. The luminescent signal is proportional to amount of caspase 3/7 activity present.
Using the Caspase-Glo 3/7 assay, the amount of caspase 3/7 activity was measured in the SK-N-SH cell line with complete culture medium following compound treatment for 16 hours. The assay was performed in opaque white 1536-well plates. In the screen, tamoxifen and staurosporine were used as positive controls. Library compounds were measured for their ability to cause the activation of caspase 3/7 in the cell line, as reflected by an increase in luminescence signal, in a concentration-dependent manner. Data were normalized to the controls for basal activity (DMSO only) and 100% stimulation (10 uM staurosporine). AC50 values were determined from concentration-response data modeled with the standard Hill equation.
qHTS protocol for caspase 3/7 assay in SK-N-SH cells
[Step] [Parameter] [Value] [Description]
1. Reagent; 5 uL; 1500 SK-N-SH cells/well
2. Time; 5 hr; 37 °C incubation
4. Controls; 23 nL; Tamoxifen 0.23 uM to 100 uM & staurosporine 1.4 pM to 100 uM
5. Time; 16 hr; 37 °C incubation
6. Reagent; 5 uL; Caspase-Glo 3/7 reagent
7. Time; 1 hr; Room Temperature
8. Detection; Luminescence; Viewlux plate reader
Keywords: caspase 3/7, apoptosis, SK-N-SH cell line, luminescence, NTPHTS, NTPHTS_NCGC, NIEHS, EPA, DSSTox, MLSMR, MLSCN, NIH Roadmap, qHTS, NCGC
Take `CC(C)CON=O`: the “caspase-3 activation” value is -1.01% (inactive). As for `CC(=O)NNc1ccccc1`, the “caspase-3 activation” value is -0.623% (inactive). For the compound `Cc1coc2c1CCC(C)C2` (stereo not given), the “caspase-3 activation” value is -1.11% (inactive). The value for `CCCCCC[N+](=O)[O-]` was -0.266% (inactive); that for `BrC(Br)Br` was -0.982% (inactive); that for `C/C=C/CC#N` was 0.864% (inactive). The value for `C[N+](=O)[O-]` was 1.18% (inactive). The result for `ClCCOCOCCCl` reads 0.346% (inactive); that for `C=CC#N`, 2.49% (inactive). In the case of `Nc1ccc([N+](=O)[O-])cc1[N+](=O)[O-]`, the “caspase-3 activation” value is -0.51% (inactive). The value for `CCBr` was -0.211% (inactive). The value for `C=CCCl` was 0.722% (inactive); that for `O=[N+]([O-])c1ccc(O)c([N+](=O)[O-])c1` was -3.89% (inactive); that for `Cl/C=C/Cl` was 0.882% (inactive). For `Oc1c(Cl)c(Cl)cc(Cl)c1Cl`, the “caspase-3 activation” value was -3.73% (inactive). Turning to `Nc1ccc2ccccc2c1`, the “caspase-3 activation” value is 2.97% (inactive). The value for `Clc1ccc(C(Cl)(Cl)Cl)cc1Cl` was 13.2% (inactive). The value for `CCCCOC(=O)c1ccccc1N` was -0.431% (inactive); that for `O=[N+]([O-])/C=C/c1ccccc1` was 16.4% (inactive); that for `N#C/C=C/C#N` was -4.27% (inactive). For the compound `CCCCNC(=O)n1c(NC(=O)OC)nc2ccccc21`, the “caspase-3 activation” value was 8.97% (inactive). The result for `CC(C)(OOC(C)(C)c1ccccc1)c1ccccc1` reads 18.4% (inactive). The value for `c1ccc(C2CO2)cc1` (stereo not given) was -2.07% (inactive); that for `ClC(Br)Br` was -0.472% (inactive); that for `Nc1cccc(Cl)c1` was 2.47% (inactive). Turning to `S=C1NCCN1`, the “caspase-3 activation” value is 0.317% (inactive). The value for `Nc1c(Cl)cc([N+](=O)[O-])cc1Cl` was -0.824% (inactive); that for `ClC=CCl` was -1.99% (inactive). Turning to `C=CCCC#N`, the “caspase-3 activation” value was 0.241% (inactive). The value for `O=C(Cc1ccccc1)OCc1ccccc1` was -0.915% (inactive); that for `[O-][Cl+]O` was -1.41% (inactive); that for `BrCCc1ccccc1` was 4.58% (inactive).

Regarding `O=[N+]([O-])c1cc(Cl)c(Cl)c(Cl)c1`, the “caspase-3 activation” value is -0.634% (inactive).

Consider `CCOS(C)(=O)=O`, for which the “caspase-3 activation” value is 0.603% (inactive). The result for `O=[N+]([O-])c1ccccc1O` reads -0.0288% (inactive). The value for `Cc1ccccc1[N+](=O)[O-]` was 0.0923% (inactive). The result for `CN=C=O` reads -1.1% (inactive); that for `Nc1ccc(Cc2ccc(N)cc2)cc1`, -0.137% (inactive); that for `O=C(O)C(Br)Br`, 11.8% (inactive). For `C=CC(=O)OC`, the “caspase-3 activation” value was -0.967% (inactive).
